Source: PubChem BioAssay
The list is not random: actives were taken first. Their share in the collection is about 5%.
PREPL inh = inhibitors of human prolyl oligopeptidase-like enzyme PREPL; Q4J6C6; recombinant PREPL, fluorescence polarization activity-based probe; inhibition, % at 5.96 µM; 320,000 tested, 0.68% active; in the data active means inhibition above about 43%
CHT inh = inhibitors of human choline transporter CHT. Q9GZV3. B-score at 10 µM. 310,000 tested, 0.86% active. CHT-expressing cells, membrane potential dye, choline response; active compounds read low;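 active means B-score over 3 SD under the library average, and starting fluorescence ratio not unusually high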;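 further: choline stimulus applied at its EC90 after an EC20 pre-addition; B-score computed on integrated fluorescence ratio after choline addition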
ALR inh = blocks human ALR sulfhydryl oxidase activity. P55789. purified ALR, DTT oxidation, H2O2 HRP-luminol luminescence. inhibition, % (concentration not given with the values). 290,000 tested, 3.8% active. AID 485317;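 active means mean replicate inhibition above about 79%, with every replicate also reaching it, limit read from the data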
Target sequence (P55789 whole entry, looked up): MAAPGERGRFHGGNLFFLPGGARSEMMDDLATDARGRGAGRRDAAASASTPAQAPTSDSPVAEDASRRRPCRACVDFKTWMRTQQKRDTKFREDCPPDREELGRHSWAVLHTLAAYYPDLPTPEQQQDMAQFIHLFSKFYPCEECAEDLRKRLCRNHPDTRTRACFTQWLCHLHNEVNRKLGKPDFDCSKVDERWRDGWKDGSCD
CHT PAM = allosteric activators of human choline transporter CHT | B-score at 10 µM | AID 488977 | 310,000 tested, 0.49% active | CHT-expressing cells, membrane potential dye, choline EC20; active compounds read high; LV-AA mutant CHT in HEK293 cells;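 active means initial fluorescence not abnormally high and integrated response B-score, plate-corrected, over 3 SD above library mean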
AI-2 QS modul = Vibrio harveyi AI-2 quorum sensing modulation | Vibrio harveyi JMH597 AI-2 luminescence/OD600 ratio, 9 h; active compounds read low; strain lacks LuxN and CqsS sensors; 0 = neutral-control median | activity change, % at 7.5 µM | 300,000 tested, 0.4% active | AID 2094; in the data active means activity change below about -75%, passing the limit was not always enough;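 further: luminescence divided by OD600 gain over 9 h not by final OD600 alone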
A number is an active result.

For CCn1c(SCC(=O)Nc2ccc3[nH]c(=O)[nH]c3c2)nc2ccccc21 the results were PREPL inh inactive and ALR inh 99.
Screening O=S(=O)(c1ccccc1)N1CCC(O)(CSc2ccc(F)cc2)CC1 returned PREPL inh inactive, CHT inh inactive, ALR inh inactive, CHT PAM inactive and AI-2 QS modul inactive.
For Cc1nnc(SCC(=O)c2ccc(S(=O)(=O)N3CCOCC3)cc2)n1-c1ccccc1 the results were PREPL inh inactive, CHT inh inactive, ALR inh 94, CHT PAM inactive and AI-2 QS modul inactive.
COc1cccc(/C=N/n2c(-c3cc(C)[nH]n3)n[nH]c2=S)c1OC was read as PREPL inh inactive, CHT inh inactive, ALR inh 96, CHT PAM inactive and AI-2 QS modul inactive.
`COc1cc2c(cc1OC)C(c1cccc(Br)c1)NC(=O)C2` (stereo not given) gave CHT inh inactive, ALR inh inactive, CHT PAM inactive and AI-2 QS modul inactive.
Screening COc1ccccc1CNC(=O)CS(=O)Cc1nc(-c2ccc(OC)c(OC)c2)oc1C (stereo not given) returned PREPL inh inactive, CHT inh inactive, ALR inh 99, CHT PAM inactive and AI-2 QS modul inactive.
For CSc1nc(N(C)CCO)c2sc3nc(-c4ccco4)c4c(c3c2n1)CCC4 the results were PREPL inh inactive, CHT inh inactive, ALR inh 98, CHT PAM inactive and AI-2 QS modul inactive.
Screening Cc1ccc(NC2CCCN(C(=O)C3CCCCC3)C2)cc1C (stereo not given) returned PREPL inh inactive, CHT inh inactive, ALR inh 98.9, CHT PAM inactive and AI-2 QS modul inactive.
CCN(CC)S(=O)(=O)c1cccc(-c2csc(C)n2)c1 was read as PREPL inh inactive, CHT inh inactive, ALR inh 97, CHT PAM inactive and AI-2 QS modul inactive.
CC(C(=O)OCC(=O)Nc1cccc(S(=O)(=O)N2CCOCC2)c1)N1C(=O)c2ccccc2C1=O (stereo not given) was read as PREPL inh inactive, CHT inh inactive, CHT PAM inactive and AI-2 QS modul inactive.
For O=C(O)c1cc(N/N=C/C=C/c2ccccc2)ccc1Cl the results were PREPL inh inactive, CHT inh inactive, ALR inh 99, CHT PAM inactive and AI-2 QS modul inactive.
Screening COC(=O)c1ccc(CS(=O)(=O)c2ccc(C)cc2)o1 returned PREPL inh inactive, CHT inh inactive, ALR inh inactive, CHT PAM inactive and AI-2 QS modul inactive.
Screening O=C1NC2(CCCCCC2)C(=O)N1Cc1c(F)cccc1Cl returned PREPL inh inactive, CHT inh inactive, CHT PAM inactive and AI-2 QS modul inactive.
`O=C(NCc1ccco1)C1CC(c2cc(C(F)(F)F)cc(C(F)(F)F)c2)=NO1` (stereo not given) gave PREPL inh inactive, CHT inh inactive, ALR inh inactive, CHT PAM inactive and AI-2 QS modul inactive.
Screening Cc1nn(C)c(C(=O)Nc2cccc(Nc3ccccc3)c2)c1[N+](=O)[O-] returned PREPL inh inactive, CHT inh inactive, ALR inh 98, CHT PAM inactive and AI-2 QS modul inactive.
For CCC(C(=O)c1ccc2ncccc2c1)c1ccccc1 (stereo not given) the results were PREPL inh inactive, CHT inh inactive, ALR inh inactive, CHT PAM inactive and AI-2 QS modul inactive.
For COc1ccc2c(c1)N(S(=O)(=O)c1ccccc1)CCC2=O the results were PREPL inh inactive, CHT inh inactive, ALR inh inactive, CHT PAM inactive and AI-2 QS modul inactive.
Screening O=C(NCc1ccco1)c1cc(C(=O)C2CC2)c[nH]1 returned PREPL inh inactive, CHT inh inactive, ALR inh inactive, CHT PAM inactive and AI-2 QS modul inactive.
O=C1CC(C(=O)O)(c2ccccc2)c2cccc(F)c21 (stereo not given) was read as PREPL inh inactive, CHT inh inactive, ALR inh inactive, CHT PAM inactive and AI-2 QS modul inactive.
`Cc1ccc(NC(=O)CSCC(=O)Nc2nnc(C3CC3)s2)cc1` gave PREPL inh inactive, CHT inh inactive, ALR inh inactive, CHT PAM inactive and AI-2 QS modul inactive.
`O=C(CN1C(=O)S/C(=C/C=C/c2ccccc2)C1=O)Nc1ccc(C(=O)O)cc1` gave PREPL inh inactive, CHT inh inactive, ALR inh inactive, CHT PAM inactive and AI-2 QS modul inactive.
For COC(=O)c1ccc(/C=C(\C#N)C(=O)NC(C)c2ccccc2)cc1 (stereo not given) the results were PREPL inh inactive, CHT inh inactive, ALR inh 87.2, CHT PAM inactive and AI-2 QS modul inactive.
`COc1ccc(Cc2n[nH]c(=S)n2N)cc1OC` gave PREPL inh inactive, CHT inh inactive, ALR inh inactive, CHT PAM inactive and AI-2 QS modul inactive.
For CCCCOC(C)n1cc(F)c(=O)[nH]c1=O (stereo not given) the results were PREPL inh inactive, CHT inh inactive, ALR inh inactive, CHT PAM inactive and AI-2 QS modul inactive.
Screening COc1ccc(Nc2ccc(Cl)cc2)c(C(=O)O)c1 returned PREPL inh inactive, CHT inh inactive, ALR inh 99, CHT PAM inactive and AI-2 QS modul inactive.
Screening O=C(O)C1=CC[C@@H](c2ccc(Cl)cc2)N(S(=O)(=O)c2ccc(Cl)cc2)C1 returned PREPL inh inactive, CHT inh inactive, ALR inh inactive and CHT PAM inactive.
COc1ccc(O)c(CN2CCN(CCCc3ccccc3)C(CCO)C2)c1 (stereo not given) was read as PREPL inh inactive, CHT inh inactive, ALR inh inactive, CHT PAM inactive and AI-2 QS modul inactive.
`COc1ccc(-c2cc3nc4c(c(=O)n3[nH]2)CCC4)cc1` gave PREPL inh inactive, CHT inh inactive, CHT PAM inactive and AI-2 QS modul inactive.
O=C(COC(=O)Cc1cccc(C(F)(F)F)c1)NC1CCS(=O)(=O)C1 (stereo not given) was read as PREPL inh inactive, CHT inh inactive, ALR inh inactive, CHT PAM inactive and AI-2 QS modul inactive.
`CCOc1ccc(CCNC(=O)CN2C(=O)COc3ccc(S(=O)(=O)N4CCOCC4)cc32)cc1` gave PREPL inh inactive, CHT inh inactive, ALR inh inactive, CHT PAM inactive and AI-2 QS modul inactive.
Cc1ccc(S(=O)(=O)NN2C(=O)/C(=C/c3cccn3C)SC2=S)cc1 was read as PREPL inh inactive, CHT inh inactive, ALR inh 97 and CHT PAM inactive.
`COc1ccc(N2C(=O)CC(Sc3nccc(C)n3)C2=O)cc1` (stereo not given) gave PREPL inh inactive, CHT inh inactive, ALR inh inactive and CHT PAM inactive.
Screening CS(=O)(=O)Nc1ccc(-c2n[nH]c(=S)n2-c2ccccc2)cc1 returned PREPL inh inactive, CHT inh inactive, ALR inh 96.7, CHT PAM inactive and AI-2 QS modul inactive.
COc1ccc(Br)cc1CN1CCN(C(=O)c2ccco2)CC1 was read as PREPL inh inactive, CHT inh inactive, ALR inh inactive, CHT PAM inactive and AI-2 QS modul inactive.
